Assay results reported in PubChem BioAssay (EPA / NIEHS).
A structure can be active in one record and inactive in another. The source made the active and inactive calls. How the source made its calls: active means hit-call score of the fitted dose curve at least 0.9, where 1 is the maximum; inactive means score below 0.9.

Each compound was assayed on E-selectin (Homo sapiens) (UniProt P16581) (assay: BSK_SAg_Eselectin: BioMAP Diversity Plus: SAg Assay for Eselectin Biomarker Activity (AID 2283091)). Details: primary human HUVEC with PBMC; actives raise or lower the signal.
Sequence of E-selectin (Homo sapiens) (P16581 whole entry, looked up): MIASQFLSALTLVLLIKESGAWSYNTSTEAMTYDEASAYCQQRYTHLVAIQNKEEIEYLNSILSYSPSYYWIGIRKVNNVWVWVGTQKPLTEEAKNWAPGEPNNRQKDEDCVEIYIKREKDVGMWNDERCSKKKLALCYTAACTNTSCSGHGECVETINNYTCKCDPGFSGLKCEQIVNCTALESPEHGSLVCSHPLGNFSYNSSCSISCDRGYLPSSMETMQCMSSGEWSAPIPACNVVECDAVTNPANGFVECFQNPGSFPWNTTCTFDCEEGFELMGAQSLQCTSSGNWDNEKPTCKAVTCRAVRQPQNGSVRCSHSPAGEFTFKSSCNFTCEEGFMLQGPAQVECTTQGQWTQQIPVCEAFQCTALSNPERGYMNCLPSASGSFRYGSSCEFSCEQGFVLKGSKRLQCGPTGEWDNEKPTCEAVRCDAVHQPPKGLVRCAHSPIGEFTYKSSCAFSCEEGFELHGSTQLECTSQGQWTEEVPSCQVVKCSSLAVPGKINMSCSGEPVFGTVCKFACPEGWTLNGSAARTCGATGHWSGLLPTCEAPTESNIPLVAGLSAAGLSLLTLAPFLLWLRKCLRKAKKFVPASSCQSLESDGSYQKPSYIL
Experimental: BSK_SAg is a cell-based, multiplexed-readout assay that uses umbilical vein endothelium and peripheral blood mononuclear cells, a human vascular primary cell co-culture, with measurements taken at 24 hours after chemical dosing in a 96-well plate.BSK_SAg_Eselectin is an assay component measured in the BSK_SAg assay. It measures E-selectin antibody related to regulation of gene expression using ELISA technology.Data from the assay component BSK_SAg_Eselectin was analyzed into 1 assay endpoint. This assay endpoint, BSK_SAg_Eselectin, was analyzed with bidirectional fitting relative to DMSO as the negative control and baseline of activity. Using a type of binding reporter, gain or loss-of-signal activity can be used to understand changes in the signaling as they relate to the gene SELE. Furthermore, this assay endpoint can be referred to as a primary readout, because this assay has produced multiple assay endpoints where this one serves a signaling function. To generalize the intended target to other relatable targets, this assay endpoint is annotated to the cell adhesion molecules intended target family, where the subfamily is selectins.
The levels of cell surface (or secreted, indicated by the prefix "s") biomarker endpoints were measured by ELISA. Overt cytotoxicity to cells in confluent adherent cultures (all systems other than the BT system) was assessed by measuring total protein levels using sulforhodamine B (SRB) staining in parallel cultures at the time of biomarker measurements, indicated as SRB endpoints. For proliferation assays for adherent cell types, individual cell types are cultured at sub-confluence and relative cell numbers quantified by SRB staining at time points optimized for each system (48 h: 3C and CASM3C systems; 72 h: BT and HDF3CGF systems; 96 h: SAg system). SRB was performed by staining cells with 0.1% SRB after fixation with 10% TCA and reading wells at 560 nm.Viability and proliferation of PBMC (T cells) was quantified by Alamar Blue reduction for the SAg and BT systems. For PBMC viability (referred to as PBMC Cytotoxicity within the assay endpoint names), cells were plated (75,000/well in a 96-well plate) and then chemical samples added for 1 h before addition of activators, SEB and TSST-1 (20 ng/mL final concentration each). Cells were incubated for 90 h. Then, Alamar Blue (20 uL/well) (Invitrogen, Cat DAL1100) was added for 6 h, and the plates were read with a fluorescence microplate reader at 546/580 nm (excitation/emission). For PBMC proliferation, cells were plated and activated as above but incubated for only 16 h prior to addition of Alamar Blue. Plates were read after 6 h.
In the case of `CC12CC1(C)C(=O)N(c1cc(Cl)cc(Cl)c1)C2=O` (stereo not given), the outcome was “inactive”. In the case of `COP(=S)(OC)Oc1ccc(Sc2ccc(OP(=S)(OC)OC)cc2)cc1`, the AC50 was 30.4 µM (active). `Oc1cccc2cccnc12` was tested, and the AC50 was 2.77 µM (active). `NC(=S)Nc1ccccc1` was tested, and the outcome was “inactive”. With `CCC(=O)C(CC(C)N(C)C)(c1ccccc1)c1ccccc1` (stereo not given) the outcome was “inactive”. With `CCOP(=S)(OCC)Oc1nc(Cl)c(Cl)cc1Cl` the AC50 was 28 µM (active). For `CC(C)(C)c1cc(O)ccc1O`, the AC50 was 5.56 µM (active). `Nc1ncc([N+](=O)[O-])s1` was tested, and the outcome was “inactive”. With `COC(=O)Cc1ccccc1` the outcome was “inactive”. `CCNc1nc(NC(C)(C)C)nc(SC)n1` was tested, and the outcome was “inactive”. For `CCCCCCCCc1ccc(O)cc1`, the AC50 was 29.2 µM (active). `CC(=O)OC(c1ccccc1)C(Cl)(Cl)Cl` (stereo not given) was tested, and the AC50 was 20 µM (active) and the outcome was “inactive”. For `CCOP(=S)(OCC)SCCS(=O)(=O)CC`, the outcome was “inactive”. For `O=C(OC1CCCCC1)c1ccccc1C(=O)OC1CCCCC1`, the AC50 was 29.8 µM (active). `COP(=S)(OC)Oc1c(Cl)cc(C)cc1Cl` was tested, and the outcome was “inactive”. `Cc1ccccc1N` was tested, and the outcome was “inactive”. For `O=C(Nc1ccc2[nH]ccc2c1)c1cc2cc(F)ccc2n1Cc1cccc(F)c1`, the AC50 was 12.8 µM (active). `CC1(C)Cc2cccc(O)c2O1` was tested, and the outcome was “inactive”. `COC(=O)c1sccc1S(=O)(=O)NC(=O)Nc1nc(C)nc(OC)n1` was tested, and the outcome was “inactive”. In the case of `O=[N+]([O-])c1ccc(O)c([N+](=O)[O-])c1`, the outcome was “inactive”. With `O=S(=O)(c1ccc(Cl)cc1)c1ccc(Cl)cc1` the outcome was “inactive”. For `O=C(O)CCC(F)(C(F)(F)F)C(F)(F)F`, the outcome was “inactive”. In the case of `ClC1(Cl)C2(Cl)C3(Cl)C4(Cl)C(Cl)(Cl)C5(Cl)C3(Cl)C1(Cl)C5(Cl)C24Cl` (stereo not given), the outcome was “inactive”. For `C(=NC1CCCCC1)=NC1CCCCC1`, the AC50 was 3.97 µM (active). `CN(C)N=O` was tested, and the outcome was “inactive”. In the case of `CCSC(C)CC1CC(=O)C(C(CC)=NOC/C=C/Cl)=C(O)C1` (stereo not given), the outcome was “inactive”. In the case of `ClCC(Cl)CCl`, the outcome was “inactive”. For `O=C(O)C(Cl)(Cl)Cl`, the outcome was “inactive”. `Cn1sc(Cl)cc1=O` was tested, and the AC50 was 20 µM (active). `CC(=O)[O][Hg][c]1ccccc1` was tested, and the AC50 was 1.58 µM (active). With `C[C@]12CCC(=O)C[C@@H]1CC[C@@H]1[C@@H]2CC[C@]2(C)[C@@H](O)CC[C@@H]12` the outcome was “inactive”. `CC(C)c1ccc(CO)cc1` was tested, and the outcome was “inactive”. With `C[C@@H]1C[C@@H]([C@H](O)CC2CC(=O)NC(=O)C2)C(=O)[C@@H](C)C1` the AC50 was 0.585 µM (active). With `O=c1[nH]c(=O)[nH]c(=O)[nH]1` the outcome was “inactive”. In the case of `CC(C)(C)CC(C)(C)c1ccc(O)cc1`, the AC50 was 9.86 µM (active). In the case of `ClC1=C(Cl)[C@]2(Cl)[C@H]3[C@H]([C@H]4C=C[C@H]3C4)[C@@]1(Cl)C2(Cl)Cl`, the outcome was “inactive”. With `OCc1ccco1` the outcome was “inactive”. In the case of `O=C(O)C(F)(F)C(F)(F)C(F)(F)C(F)(F)C(F)(F)C(F)(F)C(F)(F)C(F)(F)C(F)(F)C(F)(F)F`, the outcome was “inactive” and the AC50 was 35.3 µM (active).
